Test system: MV4-11
Assay: CellTox Green cytotoxicity fluorescence relative to DMSO vehicle (fold of vehicle RFU); higher = more cell death (loss of membrane integrity), active = 2 or more
Description: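 Paediatric AML cell lines (MV4-11, CMK, Kasumi-1; 4x10^4 cells/well, 96-well) treated with single compounds from the Selleckchem apoptosis library at 0.01, 0.1 and 1 µM. Cytotoxicity was read with CellTox Green (RFU, Ex 485/Em 520) at 24, 48 and 72 h and normalised to the 0.1% DMSO vehicle. Normalised RFU >= 2 was taken as a successful, cell-killing treatment.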

Measured: CellTox Green cytotoxicity fluorescence

CN[C@@H](C)C(=O)N[C@H](C(=O)N1CCC[C@H]1C(=O)Nc1snnc1-c1ccccc1)C1CCCCC1
inactive: 0.01 µM, 24 h 1.01 | 0.01 µM, 48 h 0.97 | 0.01 µM, 72 h 0.974 | 0.1 µM, 24 h 0.988 | 0.1 µM, 48 h 0.993 | 0.1 µM, 72 h 1 | 1 µM, 24 h 1.01 | 1 µM, 48 h 1.03 | 1 µM, 72 h 1.04

CC(C)c1ccccc1Cc1cc(C(=O)Nc2ccc(S(=O)(=O)c3ccccc3C(C)(C)C)cc2)c(O)c(O)c1O
inactive: 0.01 µM, 24 h 0.952 | 0.01 µM, 48 h 0.952 | 0.01 µM, 72 h 0.957 | 0.1 µM, 24 h 0.956 | 0.1 µM, 48 h 0.944 | 0.1 µM, 72 h 0.945 | 1 µM, 24 h 0.933 | 1 µM, 48 h 1.16 | 1 µM, 72 h 1.84

N#Cc1ccc(-c2c(-c3ncn[nH]3)sc(N3CCOCC3)c2C#N)c(F)c1
inactive: 0.01 µM, 24 h 0.973 | 0.01 µM, 48 h 0.967 | 0.01 µM, 72 h 0.969 | 0.1 µM, 24 h 0.972 | 0.1 µM, 48 h 0.993 | 0.1 µM, 72 h 0.991 | 1 µM, 24 h 1.01 | 1 µM, 48 h 1.13 | 1 µM, 72 h 1.13

Cc1nc(Nc2ncc(C(=O)Nc3c(C)cccc3Cl)s2)cc(N2CCN(CCO)CC2)n1 [Dasatinib Monohydrate]
inactive: 0.01 µM, 24 h 1 | 0.01 µM, 48 h 0.989 | 0.01 µM, 72 h 0.978 | 0.1 µM, 24 h 0.993 | 0.1 µM, 48 h 0.983 | 0.1 µM, 72 h 0.97 | 1 µM, 24 h 1.02 | 1 µM, 48 h 1.01 | 1 µM, 72 h 1.01

COc1nc(-c2ccc3c(c2)OCO3)n(-c2ccc(NC(=O)CSc3ccccc3)cc2)n1 [SecinH3]
inactive: 0.01 µM, 24 h 1.02 | 0.01 µM, 48 h 1.02 | 0.01 µM, 72 h 1.02 | 0.1 µM, 24 h 1.01 | 0.1 µM, 48 h 1.01 | 0.1 µM, 72 h 1 | 1 µM, 24 h 1 | 1 µM, 48 h 1.03 | 1 µM, 72 h 1.05
